Assay results reported in PubChem BioAssay (EPA / NIEHS).
Inconclusive results are not listed. The source made the active and inactive calls. Rule for the calls, unless noted: active = hit-call score of the fitted dose curve at least 0.9, where 1 is the maximum; inactive = score below 0.9.

Tests used:
[1] = ATG_TAL_CIS: Attagene CIS-FACTORIAL HepG2 Assay for human TAL Basal Promoter (AID 2282966); details: HepG2 Attagene cis-factorial TAL promoter reporter; actives raise or lower the signal;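 note: background control endpoint measuring basal TAL promoter reporter mRNA not a specific factor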
Summary of the method: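 RT-PCR plus capillary electrophoresis quantifies reporter mRNA induction in transiently transfected HepG2 cells after 24 h chemical treatment. DMSO serves as negative control and baseline for bidirectional fitting.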

[2] = ATG_TGFb_CIS: Attagene CIS-FACTORIAL HepG2 Assay for human Transforming Growth Factor (TGF) (AID 2282967); details: HepG2 Attagene CIS TGFb reporter, mRNA transcription; actives raise or lower the signal
Summary of the method: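 Liver HepG2 line, cis-factorial reporter panel, 24 h dosing. Quantitation: RT-PCR products labeled with 6-FAM, cut with HpaI, resolved by capillary electrophoresis; DMSO-referenced bidirectional analysis.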

[3] = ATG_VDRE_CIS: Attagene CIS-FACTORIAL HepG2 Assay for human Vitamin D Receptor Element (VDRE) (AID 2282968); details: HepG2 VDRE cis-reporter transcription, actives raise or lower the signal
Summary of the method: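 Transiently transfected HepG2 cells carrying cis-regulated reporter transcription units were exposed for 24 h. Reporter mRNA was measured by RT-PCR with fluorescent labelling and capillary electrophoresis, and fitted in both directions against DMSO.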

[4] = biological target: X-box-binding protein 1 (Homo sapiens) (UniProt P17861); experiment: ATG_Xbp1_CIS: Attagene CIS-FACTORIAL HepG2 Assay for human X-box Binding Protein 1 (XBP1) (AID 2282972); details: HepG2 XBP1 cis-element reporter, Attagene multiplex; actives raise or lower the signal
X-box-binding protein 1 (Homo sapiens), sequence (P17861 whole entry, looked up): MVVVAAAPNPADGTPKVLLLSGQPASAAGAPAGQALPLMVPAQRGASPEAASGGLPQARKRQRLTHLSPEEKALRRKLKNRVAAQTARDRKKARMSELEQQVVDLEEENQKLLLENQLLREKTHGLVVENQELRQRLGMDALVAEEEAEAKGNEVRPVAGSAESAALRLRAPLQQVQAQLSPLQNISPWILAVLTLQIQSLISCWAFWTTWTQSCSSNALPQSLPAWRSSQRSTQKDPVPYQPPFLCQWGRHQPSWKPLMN
Summary of the method: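 HepG2, transient MRTU transfection (cis-promoter driven), 24 h compound exposure. Total RNA → oligo(dT) RT → PCR → 6-FAM labeling → HpaI cut → CE. Bidirectional fit vs DMSO.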

[5] = ATG_M_19_TRANS: Attagene TRANS-FACTORIAL HepG2 Assay for M19 Transcription Factor (Internal Marker) (AID 2282974; active = hit-call score of the fitted dose curve at least 0.9, where 1 is the maximum); details: HepG2 Attagene TRANS-FACTORIAL M19 internal marker reporter
Summary of the method: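 Measured here: internal-marker reporter transcript from HepG2 cells transfected with MRTUs, harvested at 24 h. cDNA PCR products were 6-FAM labelled by primer extension, cut with HpaI for 2 h at 37 C, and resolved by CE.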

[6] = biological target: Glucocorticoid receptor (Homo sapiens) (UniProt P04150); experiment: ATG_GR_TRANS: Attagene TRANS-FACTORIAL HepG2 Assay for human Glucocorticoid Receptor (GR) (AID 2282978; active = hit-call score of the fitted dose curve at least 0.9, where 1 is the maximum;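 note: activators score as hits since higher reporter transcript over DMSO is fitted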); details: HepG2 Attagene TRANS GR reporter, mRNA transcription
Glucocorticoid receptor (Homo sapiens), sequence (P04150 whole entry, looked up, the tested form may be a part): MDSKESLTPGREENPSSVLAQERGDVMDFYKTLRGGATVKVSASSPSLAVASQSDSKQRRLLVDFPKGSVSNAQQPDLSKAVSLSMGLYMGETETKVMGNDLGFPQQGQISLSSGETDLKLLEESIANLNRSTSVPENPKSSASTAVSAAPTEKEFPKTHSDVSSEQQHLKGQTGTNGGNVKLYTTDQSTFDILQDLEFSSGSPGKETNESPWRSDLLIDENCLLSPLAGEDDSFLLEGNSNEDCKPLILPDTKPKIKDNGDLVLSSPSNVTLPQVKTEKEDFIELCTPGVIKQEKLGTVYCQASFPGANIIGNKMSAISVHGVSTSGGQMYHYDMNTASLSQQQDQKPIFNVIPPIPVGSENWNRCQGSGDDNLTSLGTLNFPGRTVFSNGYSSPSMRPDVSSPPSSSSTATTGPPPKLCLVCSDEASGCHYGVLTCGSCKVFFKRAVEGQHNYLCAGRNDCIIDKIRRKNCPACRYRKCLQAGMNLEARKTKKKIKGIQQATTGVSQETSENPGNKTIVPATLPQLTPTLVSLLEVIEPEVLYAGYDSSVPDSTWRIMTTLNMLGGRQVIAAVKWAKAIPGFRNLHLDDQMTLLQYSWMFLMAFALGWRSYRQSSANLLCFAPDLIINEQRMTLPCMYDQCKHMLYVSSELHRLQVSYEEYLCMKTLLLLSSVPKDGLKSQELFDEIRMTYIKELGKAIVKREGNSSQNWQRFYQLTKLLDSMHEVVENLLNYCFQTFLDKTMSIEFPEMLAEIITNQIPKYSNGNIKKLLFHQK
Summary of the method: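 Measurement of GAL4-UAS-driven reporter mRNA in human HepG2 liver cells 24 h post-dosing, using RT-PCR with fluorescent labelling and capillary electrophoresis; the transfected constructs report exogenous NR-GAL4 chimera activity, fitted upward against DMSO.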

[7] = biological target: Oxysterols receptor LXR-alpha (Homo sapiens) (UniProt Q13133); experiment: ATG_LXRa_TRANS: Attagene TRANS-FACTORIAL HepG2 Assay for human Liver X Receptor alpha (LXRa) (AID 2282980; active = hit-call score of the fitted dose curve at least 0.9, where 1 is the maximum); details: HepG2 Attagene TRANS reporter, LXRa transactivation
Oxysterols receptor LXR-alpha (Homo sapiens), sequence (Q13133 whole entry, looked up, the tested form may be a part): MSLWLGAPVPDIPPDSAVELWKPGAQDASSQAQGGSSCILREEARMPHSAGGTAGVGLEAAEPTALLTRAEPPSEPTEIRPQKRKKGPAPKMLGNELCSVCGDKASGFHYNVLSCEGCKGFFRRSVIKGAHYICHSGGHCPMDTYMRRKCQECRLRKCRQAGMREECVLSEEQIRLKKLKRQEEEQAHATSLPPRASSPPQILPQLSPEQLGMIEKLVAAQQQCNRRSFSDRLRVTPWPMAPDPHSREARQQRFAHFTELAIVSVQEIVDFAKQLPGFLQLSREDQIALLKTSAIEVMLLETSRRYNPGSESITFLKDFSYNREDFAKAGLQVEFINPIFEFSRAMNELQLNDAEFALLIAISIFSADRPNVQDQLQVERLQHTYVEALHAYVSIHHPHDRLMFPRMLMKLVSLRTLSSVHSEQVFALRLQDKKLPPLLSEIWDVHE
Summary of the method: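 Chemical-induced reporter mRNA measured by RT-PCR with fluorescent labelling and capillary electrophoresis after 24 h dosing of transiently transfected HepG2 cells expressing exogenous NR-Gal4 chimeras; increases scored against DMSO baseline.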

[8] = ATG_M_06_TRANS: Attagene TRANS-FACTORIAL HepG2 Assay for M06 Transcription Factor (Internal Marker) (AID 2282983; active = hit-call score of the fitted dose curve at least 0.9, where 1 is the maximum;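 note: reporter transcript level by RT-PCR then capillary electrophoresis fluorescence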); details: HepG2 Attagene TRANS M06 internal marker reporter
Summary of the method: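 Cells: HepG2, transient multi-reporter transfection. Exposure: 24 h. Detection: RT-PCR, 6-FAM labelling, HpaI digestion (2 h, 37 °C), capillary electrophoresis. Baseline: DMSO.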

[9] = ATG_M_32_TRANS: Attagene TRANS-FACTORIAL HepG2 Assay for M32 Transcription Factor (Internal Marker) (AID 2282984; active = hit-call score of the fitted dose curve at least 0.9, where 1 is the maximum;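 note: transcript level of a background control reporter unit measured by RT-PCR and capillary electrophoresis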); details: HepG2 Attagene TRANS M32 internal marker reporter
Summary of the method: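 HepG2 cells transiently transfected with GAL4-UAS reporter units, dosed for 24 hours. Reporter mRNA quantified by RT-PCR, 6-FAM labelling, HpaI digestion and capillary electrophoresis; internal-marker signal fitted upward relative to DMSO.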

[10] = biological target: Nuclear receptor subfamily 4 group A member 2 (Homo sapiens) (UniProt P43354); experiment: ATG_NURR1_TRANS: Attagene TRANS-FACTORIAL HepG2 Assay for human Nuclear Receptor Related Protein 1 (NURR1) (AID 2282985; active = hit-call score of the fitted dose curve at least 0.9, where 1 is the maximum); details: HepG2 Attagene TRANS reporter, mRNA readout
Nuclear receptor subfamily 4 group A member 2 (Homo sapiens), sequence (P43354 whole entry, looked up, the tested form may be a part): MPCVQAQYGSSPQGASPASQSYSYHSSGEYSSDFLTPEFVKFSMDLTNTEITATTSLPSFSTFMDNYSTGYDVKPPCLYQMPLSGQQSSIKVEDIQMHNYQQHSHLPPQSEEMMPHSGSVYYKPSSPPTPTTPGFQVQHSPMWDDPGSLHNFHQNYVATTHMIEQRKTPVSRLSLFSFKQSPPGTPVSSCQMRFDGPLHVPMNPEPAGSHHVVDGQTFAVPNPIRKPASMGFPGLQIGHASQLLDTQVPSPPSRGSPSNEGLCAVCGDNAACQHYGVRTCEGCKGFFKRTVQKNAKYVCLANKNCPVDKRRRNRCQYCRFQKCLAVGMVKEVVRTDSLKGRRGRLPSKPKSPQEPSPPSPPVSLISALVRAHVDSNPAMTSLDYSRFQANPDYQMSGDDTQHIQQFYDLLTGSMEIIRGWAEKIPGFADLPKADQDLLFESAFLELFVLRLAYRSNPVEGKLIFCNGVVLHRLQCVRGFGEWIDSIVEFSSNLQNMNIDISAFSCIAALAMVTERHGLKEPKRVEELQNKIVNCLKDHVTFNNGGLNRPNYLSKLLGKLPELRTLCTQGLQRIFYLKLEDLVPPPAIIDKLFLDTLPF
Summary of the method: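 HepG2 cells transiently transfected with NURR1-Gal4 chimera and GAL4-UAS reporter units; after 24 hr compound exposure, reporter mRNA quantified by RT-PCR and capillary electrophoresis; gain of signal fitted against DMSO.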

[11] = biological target: Transcriptional activator Myb (Homo sapiens) (UniProt P10242); experiment: ATG_Myb_CIS: Attagene CIS-FACTORIAL HepG2 Assay for human Myeloblastosis (Myb) Proto-Oncogene Transcription Factor (AID 2282986); details: HepG2 Attagene CIS-FACTORIAL Myb reporter transcription; actives raise or lower the signal
Transcriptional activator Myb (Homo sapiens), sequence (P10242 whole entry, looked up): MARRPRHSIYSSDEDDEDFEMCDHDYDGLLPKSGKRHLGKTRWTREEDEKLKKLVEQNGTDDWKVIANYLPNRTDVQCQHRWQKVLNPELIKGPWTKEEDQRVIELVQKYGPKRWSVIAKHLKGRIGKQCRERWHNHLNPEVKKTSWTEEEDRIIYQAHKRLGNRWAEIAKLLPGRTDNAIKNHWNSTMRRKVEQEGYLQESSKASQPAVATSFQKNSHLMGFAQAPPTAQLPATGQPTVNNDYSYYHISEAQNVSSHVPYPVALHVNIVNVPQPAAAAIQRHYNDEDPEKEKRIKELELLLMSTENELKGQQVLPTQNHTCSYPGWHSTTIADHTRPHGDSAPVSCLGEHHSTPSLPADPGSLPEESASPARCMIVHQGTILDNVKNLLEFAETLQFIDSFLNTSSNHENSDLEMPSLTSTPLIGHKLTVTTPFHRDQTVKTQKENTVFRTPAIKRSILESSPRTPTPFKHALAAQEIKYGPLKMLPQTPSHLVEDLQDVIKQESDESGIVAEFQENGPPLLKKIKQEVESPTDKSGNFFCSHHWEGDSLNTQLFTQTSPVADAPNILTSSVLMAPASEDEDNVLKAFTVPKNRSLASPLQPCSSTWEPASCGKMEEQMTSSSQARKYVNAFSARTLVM
Summary of the method: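 Fluorescence signals from capillary electrophoresis of RT-PCR-amplified reporter cDNA give the read-out. Cells: HepG2 transfected with multiple cis-regulated reporter units. Exposure lasts 24 hours; DMSO defines baseline for gain or loss of signal.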

[12] = biological target: Nuclear respiratory factor 1 (Homo sapiens) (UniProt Q16656); experiment: ATG_NRF1_CIS: Attagene CIS-FACTORIAL HepG2 Assay for human Nuclear Respiratory Factor 1 (NRF1) Orphan Gene (AID 2282987); details: HepG2 NRF1 cis-element reporter, Attagene multiplex; actives raise or lower the signal
Nuclear respiratory factor 1 (Homo sapiens), sequence (Q16656 whole entry, looked up): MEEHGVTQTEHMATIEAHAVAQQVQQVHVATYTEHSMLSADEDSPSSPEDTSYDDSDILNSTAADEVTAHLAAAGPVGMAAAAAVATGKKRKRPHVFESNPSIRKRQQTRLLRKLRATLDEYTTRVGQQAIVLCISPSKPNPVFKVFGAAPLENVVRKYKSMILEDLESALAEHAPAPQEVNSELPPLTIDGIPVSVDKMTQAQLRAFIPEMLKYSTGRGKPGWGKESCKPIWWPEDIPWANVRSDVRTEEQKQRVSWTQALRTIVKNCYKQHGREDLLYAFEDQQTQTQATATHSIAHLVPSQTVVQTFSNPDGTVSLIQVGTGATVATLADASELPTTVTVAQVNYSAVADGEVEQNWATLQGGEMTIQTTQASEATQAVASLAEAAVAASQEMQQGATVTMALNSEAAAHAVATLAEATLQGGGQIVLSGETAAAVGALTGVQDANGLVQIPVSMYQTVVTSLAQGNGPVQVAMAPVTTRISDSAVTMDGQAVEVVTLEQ
Summary of the method: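 Transcriptional reporter readout, one component of a 52-endpoint multiplexed HepG2 panel. Exposure 24 h; mRNA detected via RT-PCR and fluorescent capillary electrophoresis; fitting in both directions against DMSO.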

[13] = biological target: Bile acid receptor (Homo sapiens) (UniProt Q96RI1); experiment: ATG_FXR_TRANS: Attagene TRANS-FACTORIAL HepG2 Assay for Farnesoid X Receptor (FXR) (AID 2282979; active = hit-call score of the fitted dose curve at least 0.9, where 1 is the maximum;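 note: hits raise reporter mRNA above DMSO so AC50 marks FXR activation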); details: HepG2 Attagene TRANS FXR-GAL4 reporter transcription
Bile acid receptor (Homo sapiens), sequence (Q96RI1 whole entry, looked up, the tested form may be a part): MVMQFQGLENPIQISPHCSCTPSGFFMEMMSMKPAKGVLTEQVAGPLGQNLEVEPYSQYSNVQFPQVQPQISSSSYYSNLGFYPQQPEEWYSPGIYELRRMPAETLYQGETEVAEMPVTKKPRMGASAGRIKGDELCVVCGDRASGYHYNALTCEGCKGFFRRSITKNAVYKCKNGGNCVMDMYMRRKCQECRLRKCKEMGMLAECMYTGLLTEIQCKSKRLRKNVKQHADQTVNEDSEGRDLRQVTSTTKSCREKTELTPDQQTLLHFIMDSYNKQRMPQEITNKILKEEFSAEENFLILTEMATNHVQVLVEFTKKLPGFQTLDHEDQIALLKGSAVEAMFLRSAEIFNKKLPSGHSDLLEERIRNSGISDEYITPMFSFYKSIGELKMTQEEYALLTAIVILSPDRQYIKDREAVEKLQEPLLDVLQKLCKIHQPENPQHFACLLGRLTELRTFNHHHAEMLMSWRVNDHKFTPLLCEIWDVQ
Summary of the method: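 Reporter transcripts from transfected HepG2 cells were measured 24 h after dosing, using RT-PCR with capillary electrophoresis of 6-FAM-labelled fragments. The read-out reflects activity of exogenous FXR-Gal4 chimera on GAL4-UAS units, with induction relative to DMSO.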

[14] = biological target: Hepatocyte nuclear factor 4-alpha (Homo sapiens) (UniProt P41235); experiment: ATG_HNF4a_TRANS: Attagene TRANS-FACTORIAL HepG2 Assay for human Hepatocyte Nuclear Factor 4 alpha (HNF4a) (AID 2282982; active = hit-call score of the fitted dose curve at least 0.9, where 1 is the maximum); details: HepG2 HNF4a transactivation reporter, mRNA readout
Hepatocyte nuclear factor 4-alpha (Homo sapiens), sequence (P41235 whole entry, looked up, the tested form may be a part): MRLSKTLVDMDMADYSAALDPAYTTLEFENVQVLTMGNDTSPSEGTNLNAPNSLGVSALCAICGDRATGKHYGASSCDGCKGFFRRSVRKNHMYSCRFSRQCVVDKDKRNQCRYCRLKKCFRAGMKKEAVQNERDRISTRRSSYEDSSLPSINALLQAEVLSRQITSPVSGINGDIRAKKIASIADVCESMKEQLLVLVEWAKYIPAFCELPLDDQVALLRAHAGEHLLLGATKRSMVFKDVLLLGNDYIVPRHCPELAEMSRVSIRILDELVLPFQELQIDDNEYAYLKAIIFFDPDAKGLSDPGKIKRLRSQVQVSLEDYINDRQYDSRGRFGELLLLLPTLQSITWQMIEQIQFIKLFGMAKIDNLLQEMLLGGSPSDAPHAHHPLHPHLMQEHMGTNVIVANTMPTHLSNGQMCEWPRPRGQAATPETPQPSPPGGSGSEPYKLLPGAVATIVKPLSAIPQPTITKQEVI
Summary of the method: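 HepG2 cells transiently transfected with HNF4a-Gal4 chimera and GAL4-UAS reporter units, dosed for 24 h. Reporter mRNA measured by RT-PCR, fluorescent primer extension and capillary electrophoresis; gain-of-signal fitted relative to DMSO.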

[15] = ATG_GAL4_TRANS: Attagene TRANS-FACTORIAL HepG2 Assay for GAL4 (Internal Marker) (AID 2282976; active = hit-call score of the fitted dose curve at least 0.9, where 1 is the maximum); details: HepG2 Attagene TRANS GAL4 internal marker reporter
Summary of the method: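 In transfected human HepG2 liver cells dosed 24 h, GAL4 reporter mRNA serves as a baseline marker. Detection by RT-PCR with fluorescent capillary electrophoresis, activity fitted upward relative to DMSO.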

[16] = biological target: Estrogen-related receptor gamma (Homo sapiens) (UniProt P62508); experiment: ATG_ERRg_TRANS: Attagene TRANS-FACTORIAL HepG2 Assay for human Estrogen-Related Receptor gamma (ERRg) (AID 2282977; active = hit-call score of the fitted dose curve at least 0.9, where 1 is the maximum;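 note: hits increase reporter signal over DMSO so potencies reflect activators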); details: HepG2 Attagene TRANS reporter, ERRg transactivation
Summary of the method: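 HepG2 cells transiently transfected with multiplexed GAL4-UAS reporter units driven by chimeric NR-Gal4 proteins; 24 h exposure. Reporter mRNA quantified by RT-PCR, fluorescent labelling, HpaI digestion and capillary electrophoresis; gain of signal vs DMSO.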

[17] = biological target: Oxysterols receptor LXR-beta (Homo sapiens) (UniProt P55055); experiment: ATG_LXRb_TRANS: Attagene TRANS-FACTORIAL HepG2 Assay for human Liver X Receptor beta (LXRb) (AID 2282981; active = hit-call score of the fitted dose curve at least 0.9, where 1 is the maximum); details: HepG2 Attagene TRANS GAL4-LXRb reporter, mRNA
Oxysterols receptor LXR-beta (Homo sapiens), sequence (P55055 whole entry, looked up, the tested form may be a part): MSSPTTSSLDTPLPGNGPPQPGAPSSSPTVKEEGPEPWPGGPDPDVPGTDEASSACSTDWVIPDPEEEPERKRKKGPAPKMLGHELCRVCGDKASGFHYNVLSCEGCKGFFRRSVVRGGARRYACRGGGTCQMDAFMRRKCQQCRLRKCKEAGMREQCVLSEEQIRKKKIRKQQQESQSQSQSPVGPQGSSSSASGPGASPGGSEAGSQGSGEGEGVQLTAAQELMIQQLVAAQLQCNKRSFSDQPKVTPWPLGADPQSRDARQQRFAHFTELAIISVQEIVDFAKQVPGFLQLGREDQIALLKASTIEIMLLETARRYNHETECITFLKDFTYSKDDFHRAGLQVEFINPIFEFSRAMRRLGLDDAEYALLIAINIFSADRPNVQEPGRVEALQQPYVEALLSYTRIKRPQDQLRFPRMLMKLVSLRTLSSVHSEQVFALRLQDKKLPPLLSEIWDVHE
Summary of the method: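 HepG2 cells transiently transfected with GAL4-UAS reporter units for chimeric NR-Gal4 proteins, dosed for 24 h. Reporter transcripts measured by RT-PCR and capillary electrophoresis; gain-of-signal fitting relative to DMSO.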

Measured: AC50

O=c1cc(-c2ccccc2)oc2cc(O)cc(O)c12
inactive: [1] | [2] | [3] | [4] | [5] | [6] | [7] | [8] | [9] | [10] | [11] | [12]

CC(C)=CCCC(C)CC=O (centres undefined)
inactive: [1] | [2] | [3] | [4] | [5] | [6] | [13] | [7] | [14] | [8] | [9] | [10] | [11] | [12]

COc1cc(C(C)(C)C)c(O)c(C(C)(C)C)c1
inactive: [1] | [2] | [3] | [4] | [15] | [16] | [6] | [13] | [7] | [17] | [8] | [10] | [11] | [12]

O=c1[nH]nnc2ccccc12
inactive: [1] | [2] | [3] | [4] | [5] | [13] | [14] | [10] | [11] | [12]

COc1ccc(O)cc1
inactive: [1] | [2] | [3] | [4] | [5] | [15] | [7] | [17] | [9] | [10] | [11] | [12]

C=C[Si](OCC)(OCC)OCC
inactive: [1] | [2] | [3] | [4] | [15] | [6] | [8] | [9] | [11] | [12]

O=C(O)c1ccc([N+](=O)[O-])cc1
inactive: [1] | [2] | [3] | [4] | [15] | [6] | [17] | [14] | [8] | [9] | [11] | [12]

CCN(CC)c1ccc2c(-c3ccccc3C(=O)O)c3ccc(=[N+](CC)CC)cc-3oc2c1
active: [3] 33.5 µM | [4] 100 µM
inactive: [1] | [2] | [5] | [15] | [13] | [9] | [11]

CCC(C)CCCC(C)(C)O (centres undefined)
inactive: [1] | [2] | [3] | [4] | [5] | [7] | [9] | [11]

C=CC(=O)NCOCC(C)C
active: [3] 34.3 µM
inactive: [1] | [2] | [4] | [5] | [13] | [14] | [8] | [9] | [10] | [11]

OCCN1CCNCC1
inactive: [1] | [2] | [3] | [4] | [15] | [16] | [6] | [13] | [17] | [14] | [8] | [10] | [11] | [12]

C=C[C@@H](C)CCC=C(C)C
inactive: [1] | [2] | [3] | [4] | [15] | [7] | [17] | [8] | [9] | [10] | [11] | [12]

CCCCO
inactive: [1] | [2] | [3] | [4] | [5] | [15] | [13] | [14] | [9] | [11] | [12]

CCCCCCOC(=O)CCCCC
inactive: [1] | [2] | [3] | [4] | [5] | [15] | [6] | [14] | [9] | [10] | [12]

CC(=O)C(=O)O
inactive: [1] | [2] | [3] | [4] | [15] | [14] | [8] | [11] | [12]

Cc1ccc2ccccc2n1
inactive: [1] | [2] | [3] | [4] | [5] | [15] | [7] | [17] | [9] | [10] | [11] | [12]

CC(O)C(C)O (centres undefined)
inactive: [1] | [2] | [3] | [4] | [5] | [15] | [7] | [17] | [14] | [8] | [10] | [11] | [12]
